# PubChem BioAssay (NCATS)
# Records with an inconclusive call do not appear. A call without a number means that no potency is given here. Unmarked numbers belong to inactive results. Calls of active or inactive are those of the source. The call rests on the fitted dose curve; in most records, active means well fitted curve in the direction sought with a large enough effect; inconclusive means small, poorly fitted or top-dose-only effect, or another doubt; inactive means no such curve, though single readings can be large; an effect the other way counts as inactive or inconclusive.
# Assays:
# [1] = target: Rap guanine nucleotide exchange factor 3 (Homo sapiens) (UniProt O95398); assay: Confirmatory qHTS for antagonist of cAMP-regulated guanine nucleotide exchange factor 3 (EPAC1) (AID 1645880); settings: EPAC1 Rap1B-BODIPY-GDP exchange, fluorescence; activity, negative = inhibition: at 115 µM (top of the series); further: nearly all actives have a fitted effect of over 55% in size; further: potency means the concentration at half of the fitted maximal effect
# How it was run: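 Released BODIPY-GDP fluoresces less than Rap1-bound BODIPY-GDP; the signal is followed at 480/540 nm at 5-min intervals over 30 min, after 5 min at room temperature. Reactions contain 100 nM EPAC1, 250 nM RAP1B-BODIPY-GDP and 50 uM GDP; results are normalized to ATA and DMSO.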
# [2] = target: Rap guanine nucleotide exchange factor 3 (Homo sapiens) (UniProt O95398); assay: Confirmatory qHTS for agonist of cAMP-regulated guanine nucleotide exchange factor 3 (EPAC1) (AID 1645881); further: nearly all actives have a fitted effect of over 75% in size; further: potency means the concentration at half of the fitted maximal effect;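 on activation: EPAC1 catalysed release of BODIPY-GDP from Rap1B seen as fluorescence loss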
# [3] = target: Rap guanine nucleotide exchange factor 4 (Homo sapiens) (UniProt Q8WZA2); assay: Confirmatory qHTS for agonist of cAMP-regulated guanine nucleotide exchange factor 4 (EPAC2) (AID 1645884);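 further: nucleotide exchange releases bodipy-GDP from Rap1 and this lowers its fluorescence; nearly all actives have a fitted effect of over 65% in size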
# [4] = target: Rap guanine nucleotide exchange factor 4 (Homo sapiens) (UniProt Q8WZA2); assay: Confirmatory qHTS for antagonist of cAMP-regulated guanine nucleotide exchange factor 4 (EPAC2) (AID 1645885); further: nearly all actives have a fitted effect of over 25% in size; further: potency means the concentration at half of the fitted maximal effect
# [5] = target: Rap guanine nucleotide exchange factor 3 (Homo sapiens) (UniProt O95398); assay: Counterscreen qHTS for antagonist of cAMP-regulated guanine nucleotide exchange factor 3 (EPAC1) (AID 1645888)
# How it was run: (§1)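 Rap1B-BODIPY-GDP 250 nM + GDP 50 uM; cpds 7-pt, final 9.74 nM–152 uM (activator mode) or from 7.32 nM upwards (inhibitor mode); RT; FI 480/540 nm at 5 and 30 min, then ± cAMP, reread.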
# [6] = target: Rap guanine nucleotide exchange factor 3 (Homo sapiens) (UniProt O95398); assay: Counterscreen qHTS for agonist of cAMP-regulated guanine nucleotide exchange factor 3 (EPAC1) (AID 1645889); further: nearly all actives have a fitted effect of over 40% in size; further: potency means the concentration at half of the fitted maximal effect
# How it was run: as §1
# Sequence of Rap guanine nucleotide exchange factor 3 (Homo sapiens) (O95398 whole entry, looked up): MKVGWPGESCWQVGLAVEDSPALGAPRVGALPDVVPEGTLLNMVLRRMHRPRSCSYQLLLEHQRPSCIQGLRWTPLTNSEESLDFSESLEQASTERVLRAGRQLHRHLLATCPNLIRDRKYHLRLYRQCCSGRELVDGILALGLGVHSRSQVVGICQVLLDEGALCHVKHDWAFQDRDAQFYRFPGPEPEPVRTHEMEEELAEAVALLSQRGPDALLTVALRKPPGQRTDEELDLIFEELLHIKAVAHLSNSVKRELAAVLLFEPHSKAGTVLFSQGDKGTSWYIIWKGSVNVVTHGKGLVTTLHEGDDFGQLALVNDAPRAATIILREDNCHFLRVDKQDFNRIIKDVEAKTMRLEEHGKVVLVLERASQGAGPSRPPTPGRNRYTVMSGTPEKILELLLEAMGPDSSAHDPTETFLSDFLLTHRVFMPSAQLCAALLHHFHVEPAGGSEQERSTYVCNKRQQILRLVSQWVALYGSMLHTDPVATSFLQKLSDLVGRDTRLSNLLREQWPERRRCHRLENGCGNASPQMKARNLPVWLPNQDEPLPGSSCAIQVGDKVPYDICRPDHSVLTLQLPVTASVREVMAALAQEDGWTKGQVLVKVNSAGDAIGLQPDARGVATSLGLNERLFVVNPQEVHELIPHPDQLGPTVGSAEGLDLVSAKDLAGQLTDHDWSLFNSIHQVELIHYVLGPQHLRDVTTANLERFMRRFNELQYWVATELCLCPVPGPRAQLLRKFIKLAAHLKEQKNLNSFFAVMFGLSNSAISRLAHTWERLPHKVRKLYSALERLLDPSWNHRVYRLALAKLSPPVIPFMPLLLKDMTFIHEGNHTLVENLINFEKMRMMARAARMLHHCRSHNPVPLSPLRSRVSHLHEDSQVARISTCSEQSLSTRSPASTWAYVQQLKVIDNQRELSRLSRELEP
# Sequence of Rap guanine nucleotide exchange factor 4 (Homo sapiens) (Q8WZA2 whole entry, looked up): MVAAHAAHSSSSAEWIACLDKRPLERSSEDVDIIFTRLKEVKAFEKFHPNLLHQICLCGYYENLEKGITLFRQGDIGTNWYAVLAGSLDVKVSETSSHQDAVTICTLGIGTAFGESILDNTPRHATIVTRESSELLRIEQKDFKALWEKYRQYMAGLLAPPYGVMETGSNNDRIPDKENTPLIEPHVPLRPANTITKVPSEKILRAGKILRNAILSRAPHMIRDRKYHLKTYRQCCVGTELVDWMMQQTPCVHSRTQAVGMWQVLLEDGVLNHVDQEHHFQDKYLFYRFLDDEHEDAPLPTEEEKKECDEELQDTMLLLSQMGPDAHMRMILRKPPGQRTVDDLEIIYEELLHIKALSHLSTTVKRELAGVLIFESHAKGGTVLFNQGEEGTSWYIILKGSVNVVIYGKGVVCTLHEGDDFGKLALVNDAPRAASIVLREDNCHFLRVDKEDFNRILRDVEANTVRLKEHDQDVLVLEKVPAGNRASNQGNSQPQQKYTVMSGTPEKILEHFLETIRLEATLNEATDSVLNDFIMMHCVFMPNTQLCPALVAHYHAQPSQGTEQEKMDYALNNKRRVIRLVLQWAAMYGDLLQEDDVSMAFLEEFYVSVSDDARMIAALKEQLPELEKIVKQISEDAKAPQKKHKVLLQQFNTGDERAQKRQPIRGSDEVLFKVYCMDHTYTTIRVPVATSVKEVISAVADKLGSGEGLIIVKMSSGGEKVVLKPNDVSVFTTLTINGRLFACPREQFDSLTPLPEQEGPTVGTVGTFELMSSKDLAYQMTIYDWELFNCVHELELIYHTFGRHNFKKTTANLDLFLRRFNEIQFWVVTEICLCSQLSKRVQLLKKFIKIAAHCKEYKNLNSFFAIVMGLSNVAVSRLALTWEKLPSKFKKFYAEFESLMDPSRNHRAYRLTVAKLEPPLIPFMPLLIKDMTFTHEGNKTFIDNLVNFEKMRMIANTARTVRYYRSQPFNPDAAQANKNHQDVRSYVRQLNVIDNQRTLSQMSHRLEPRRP
SMILES,Potency [1],Potency [2],Potency [3],Potency [4],Potency [5],Potency [6],activation [3],"activity change, negative = inhibition [5]",activation [6],outcome [4]
COC(=O)c1ccc2nc(-c3ccccc3)c(Cc3ccccc3C(F)(F)F)n2c1,inactive,inactive,inactive,0.757 µM (active),inactive,inactive,,,,
O=S(=O)(O)c1cccc(N=Nc2c(O)ccc3ccccc23)c1,37.9 µM (active),inactive,inactive,23.9 µM (active),inactive,inactive,,,,
COc1cccc(/C=N/NC(=O)c2cc3cc([N+](=O)[O-])ccc3s2)c1O,35.5 µM (active),inactive,,inactive,,,"10.9% [at 17.1 µM, percent relative to cAMP agonist control]",-2.63% [at 30.8 µM],26.8% [at 30.8 µM],
COc1ccc(C2c3ccsc3CCN2C(C)=O)cc1 (stereo not drawn),inactive,inactive,inactive,inactive,inactive,inactive,,,,
Cc1ccc(NC(=O)Cn2nnc(-c3nc(-c4ccncc4)no3)c2N)c(C)c1,inactive,inactive,inactive,inactive,inactive,inactive,,,,
COc1ccc(S(=O)(=O)N2CCCCC2)cc1C(C)C,inactive,inactive,inactive,8.49 µM (active),inactive,inactive,,,,
Cc1cc(-c2ccc(F)cc2)n2ncc(-c3ccccc3)c2n1,inactive,inactive,inactive,inactive,inactive,inactive,,,,
COc1cc(NC(=O)C2CCCCC2)c(OC)cc1NC(=O)CN1CCCCC1,inactive,inactive,,inactive,,,"4.14% [at 17.1 µM, percent relative to cAMP agonist control]",-6.17% [at 30.8 µM],11.1% [at 30.8 µM],
Cc1ccc(-n2nnnc2SCC(=O)NCC2(N3CCOCC3)CCCCC2)cc1,inactive,inactive,inactive,inactive,inactive,inactive,,,,
Cn1cc([C@]2(O)C(=O)Nc3c(F)cccc32)c2ccccc21,inactive,inactive,inactive,inactive,inactive,inactive,,,,
CCCCc1nc(SCCOC)c2c(=O)n(C)c(=O)n(C)c2n1,inactive,inactive,,inactive,,,"4.93% [at 17.1 µM, percent relative to cAMP agonist control]",-15.9% [at 30.8 µM],-0.239% [at 30.8 µM],
COc1ccc(-c2cc(=O)oc3c(O)c(O)ccc23)cc1,8.49 µM (active),inactive,inactive,inactive,inactive,inactive,,,,
N#C/C(=C/c1ccc(O)c(O)c1)C(=O)NCc1ccc(Cl)cc1,12.6 µM (active),inactive,,inactive,,,"6.16% [at 17.1 µM, percent relative to cAMP agonist control]",-1.17% [at 30.8 µM],19.6% [at 30.8 µM],
CC1(C(=O)NS(=O)(=O)c2ccc3c(c2)CCO3)CCN1C(=O)C1(c2ccc(Cl)cc2)CCC1 (stereo not drawn),39.8 µM (active),inactive,,inactive,,,"1.36% [at 17.1 µM, percent relative to cAMP agonist control]",-29.8% [at 30.8 µM],34% [at 30.8 µM],
CSc1ccccc1NC(=O)CN(c1ccccc1)S(=O)(=O)N(C)C,inactive,inactive,inactive,inactive,inactive,inactive,,,,
Cc1cccc(NC(=O)c2cc(S(=O)(=O)N(C)c3ccc(F)cc3)ccc2Cl)n1,inactive,inactive,inactive,inactive,inactive,inactive,,,,
CSc1ccccc1C(=O)Nc1ccc(C)cc1C,inactive,inactive,,inactive,,,"-2.17% [at 17.1 µM, percent relative to cAMP agonist control]",-16.8% [at 30.8 µM],-3.4% [at 30.8 µM],
CCc1cc2c(=O)c(-c3nc4ccccc4n3C)coc2c(CN2CCCCC2C)c1O (stereo not drawn),inactive,inactive,inactive,inactive,inactive,inactive,,,,
Cc1ccccc1N=C(c1ccccc1)C1C(=O)c2ccccc2C1=O,inactive,inactive,,inactive,,,"8.41% [at 17.1 µM, percent relative to cAMP agonist control]",-5.51% [at 30.8 µM],13.3% [at 30.8 µM],

SMILES,Potency [1],Potency [2],Potency [3],Potency [4],Potency [5],Potency [6],activation [3],"activity change, negative = inhibition [5]",activation [6],outcome [4]
O=C(Nc1ncccc1O)c1ccc2c(c1)OCCO2,inactive,inactive,,inactive,,,"2.78% [at 17.1 µM, percent relative to cAMP agonist control]",6.79% [at 30.8 µM],22.4% [at 30.8 µM],
O=C(COC(=O)Cc1c(Cl)cccc1Cl)NCC1CCCO1 (stereo not drawn),inactive,inactive,inactive,75.7 µM (active),inactive,inactive,,,,
CCOc1ccc2nc(S(=O)(=O)NC(=O)C3(C)CCN3C(=O)CCc3cccs3)sc2c1 (stereo not drawn),inactive,inactive,,inactive,,,"5.68% [at 17.1 µM, percent relative to cAMP agonist control]",-20.4% [at 30.8 µM],4.36% [at 30.8 µM],
Cc1ccc(C)c(S(=O)(=O)N2CCN(C(=O)CCc3nc4ccccc4c(=O)[nH]3)CC2)c1,inactive,inactive,,inactive,,,"4.63% [at 17.1 µM, percent relative to cAMP agonist control]",-11.5% [at 30.8 µM],23.6% [at 30.8 µM],
C/C(Cc1ccccc1)=N\NC(=O)c1cccnc1,inactive,inactive,,inactive,,,"21.1% [at 17.1 µM, percent relative to cAMP agonist control]",-5.84% [at 30.8 µM],15.7% [at 30.8 µM],
Cc1ccc2c(c1)NC(=O)C(CC(=O)N(C)Cc1ccccc1)O2 (stereo not drawn),inactive,inactive,,inactive,,,"3.24% [at 17.1 µM, percent relative to cAMP agonist control]",-5.86% [at 30.8 µM],9.9% [at 30.8 µM],
O=S(=O)(NCC1(N2CCOCC2)CCCCC1)c1ccc(Cl)cc1C(F)(F)F,inactive,inactive,inactive,inactive,inactive,inactive,,,,
CCc1nnc(NS(=O)(=O)c2ccc(NC(=S)NC(=O)c3ccc(Br)cc3)cc2)s1,60.1 µM (active),inactive,inactive,75.7 µM (active),inactive,inactive,,,,
Cc1ccc(S(=O)(=O)NN2C(=O)/C(=C/c3cccnc3)SC2=S)cc1,42.6 µM (active),inactive,inactive,inactive,inactive,inactive,,,,
O=C(CSc1nc2ccsc2c(=O)n1CC1CCC(C(=O)O)CC1)c1ccc(Cl)cc1 (stereo not drawn),47.8 µM (active),inactive,inactive,inactive,inactive,inactive,,,,
COc1cc2c(cc1OC)CN(C(C)C(=O)N1CCc3ccccc31)CC2 (stereo not drawn),inactive,inactive,inactive,inactive,inactive,inactive,,,,
CCCn1c(=O)n(C)c(=O)c2c(SCC(=O)NCc3ccco3)nc(C3CC3)nc21,inactive,inactive,inactive,inactive,inactive,inactive,,,,
Cc1noc(C)c1S(=O)(=O)Nc1ccc2c(c1)C(=O)N([C@@H](C)CO)C[C@@H](C)[C@@H](CN(C)CC1CCCCC1)OCCCC[C@@H](C)O2,inactive,inactive,inactive,inactive,inactive,inactive,,,,
COc1ccc(C)cc1-n1c(-c2ccc(Cl)cc2)cc2c1CC(C)(C)CC2=O,inactive,inactive,inactive,,inactive,inactive,,,,inactive [at 12.7 µM]
CC(OC(=O)/C(C#N)=C/c1ccc(N(C)C)cc1)C(=O)N(C)c1ccccc1 (stereo not drawn),inactive,50.1 µM (active),,inactive,,,"3.03% [at 17.1 µM, percent relative to cAMP agonist control]",-2.82% [at 30.8 µM],20.3% [at 30.8 µM],
CC(C)Oc1nc(-c2ccccc2Cl)nc2ccccc12,inactive,inactive,inactive,inactive,inactive,inactive,,,,
Cc1[nH][nH]c(=O)c1C(c1ccc(-c2ccc(Cl)c(C(=O)O)c2)o1)c1c(C)[nH][nH]c1=O,inactive,inactive,,inactive,,11.2 µM (active),"10.1% [at 17.1 µM, percent relative to cAMP agonist control]",34.9% [at 30.8 µM],,
COc1ccc(CNC(=S)N/N=C/c2ccc(OC)c(OC)c2)cc1,inactive,inactive,inactive,67.5 µM (active),inactive,inactive,,,,
Cc1[nH]n(-c2ncc(-c3ccccc3)s2)c(=O)c1C(c1ccc(Cl)cc1)C(C#N)C#N (stereo not drawn),22.4 µM (active),inactive,,inactive,,,"-0.2% [at 17.1 µM, percent relative to cAMP agonist control]",-10.4% [at 30.8 µM],13% [at 30.8 µM],
